The text below walks through data of PubChem BioAssay.

Usually inhibition stands for the relative decrease from the control value, in per cent.

A number with no mark means an inactive call. Calls of active or inactive are those of the source.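 The calls were made as follows, unless noted: active = compounds that lower survival of HCT116 colon cancer cells in the luminescence readout, no numeric limit stated; inactive = the rest.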

A short description of test [1]: stimulators of insulin release from INS-1E, primary screen, cell-based, 5 mM glucose, NPC library (AID 1117329;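 active = compound raises insulin release from rat beta cells at 5 mM glucose, no numeric limit stated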). As to conditions: rat INS-1E insulin secretion, at 10 µM, active compounds read high.
Test [2] is described as follows: growth inhibition of GSK3B-pretreated HCT116 cells – cell-based, CellTiter-Glo, 0.2 to 20 µM (AID 1117336;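 active = compounds lowering colon cancer cell viability after pretreatment blocking the GSK3B kinase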). The settings on record: HCT116 viability after GSK3B inhibitor, at 20 µM, active compounds read high. In general terms: In ATP-based viability assays light output follows the ATP content of the culture.
Test [3] is described as follows: inhibition of endothelial tube formation, primary screen, imaging, VEGF stimulated, CD31 staining, tube area, NPC library (AID 1117340;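 active = compound that reduces growth-factor-driven endothelial tube area in a mixed cell culture, no cutoff stated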). As to conditions: VEGF-stimulated ADSC/ECFC co-culture, at 10 µM, active compounds read high.
Test [4] can be described thus: GLP1 release stimulators, primary, NCI-H716, NPC library (AID 1117341;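 active = compound raises GLP1 secretion from the human gut endocrine cells, with no numeric limit stated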). The settings on record: NCI-H716 cells, at 10 µM, active compounds read high.
The nature of test [5]: HCT116 colon cancer cell growth inhibition, primary screen, CellTiter-Glo luminescence, NPC library (AID 1117342). The settings on record: at 20 µM (top of the series).
Test [6] in a line: reduced SW480 viability measured with CellTiter-Glo, NPC library, primary (AID 1117343;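 active = compounds that lower viability of the colon cancer cells in the luminescence readout, with no numeric limit stated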). The settings on record: CellTiter-Glo luminescence; at 20 µM (top of the series).
A short description of test [7]: NPC library primary testing for decreased DLD-1 cell viability via CellTiter-Glo (AID 1117346;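 active = compounds that lower survival of DLD-1 colon cancer cells in the luminescence readout, no cutoff given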). As to conditions: DLD-1 viability, CellTiter-Glo luminescence; at 20 µM (top of the series).
The target in test [8] is 6-phosphogluconate dehydrogenase, decarboxylating (Homo sapiens) (UniProt P52209). In words: inhibition of human phosphogluconate dehydrogenase – biochemical, recombinant enzyme, NADPH absorbance, primary screen (AID 1159550;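 active = at least 20% inhibition of 6-phosphogluconate dehydrogenase activity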). As to conditions: recombinant 6PGD, NADPH absorbance 341 nm; at 10 µM; active compounds read high.
Sequence of 6-phosphogluconate dehydrogenase, decarboxylating (Homo sapiens) (P52209 whole entry, looked up): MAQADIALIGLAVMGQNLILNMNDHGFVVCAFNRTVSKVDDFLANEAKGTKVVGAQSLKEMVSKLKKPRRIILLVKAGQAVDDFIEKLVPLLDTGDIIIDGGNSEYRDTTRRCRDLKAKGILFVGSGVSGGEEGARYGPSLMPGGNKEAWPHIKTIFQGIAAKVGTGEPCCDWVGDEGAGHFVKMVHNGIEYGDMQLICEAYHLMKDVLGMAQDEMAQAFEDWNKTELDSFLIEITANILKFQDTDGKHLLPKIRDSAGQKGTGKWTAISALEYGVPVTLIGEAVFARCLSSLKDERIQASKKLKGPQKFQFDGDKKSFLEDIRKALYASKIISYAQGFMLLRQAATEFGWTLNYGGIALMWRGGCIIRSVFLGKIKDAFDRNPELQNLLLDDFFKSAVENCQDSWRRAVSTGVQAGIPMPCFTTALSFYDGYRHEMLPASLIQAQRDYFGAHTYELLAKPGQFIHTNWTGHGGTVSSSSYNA

On to `CCC(Cc1c(I)cc(I)c(N)c1I)C(=O)O` (stereo unspecified), for which, in test [1], the insulin secretion stimulation was 0.8%. Further, the viability decrease in test [2] is -70.8%. Further, the tube area decrease in test [3] was 4%. Moreover, the GLP1 secretion stimulation in test [4] was 1.8%. Moreover, in test [5], the inhibition of viability is 7.7%. The figures for the viability decrease (inhibition) in test [6] and in test [7] were 18.6% and -5.3%, respectively. Further, in test [8], the inhibition was -0.317%.
Take `Oc1c(Cl)cc(Cl)cc1Sc1cc(Cl)cc(Cl)c1O`: in test [1], the insulin secretion stimulation was 5.2%. Also, in test [2], the viability decrease is 99.2% (active). Moreover, in test [3], the tube area decrease was 103% (active). Moreover, the GLP1 secretion stimulation in test [4] was 23.6% (active). For the same compound, the inhibition of viability in test [5] was 103% (active). For the same compound, the viability decrease (inhibition) in test [6] is 113% (active); in test [7], 102% (active). The inhibition in test [8] was -6.91%.
Regarding `Cc1ncc([N+](=O)[O-])n1CCO`, the insulin secretion stimulation in test [1] was -1.4%. Besides, the viability decrease in test [2] is 55.6% (active). Besides, the tube area decrease in test [3] was -14.9%. For the same compound, in test [4], the GLP1 secretion stimulation is -0.3%. Moreover, the inhibition of viability in test [5] is 18.5%. The viability decrease (inhibition) in test [6] is 75.1% (active); in test [7] it was 55% (active). The inhibition in test [8] is -20.7%.
On to `O=C(O)c1cccnc1Nc1cccc(C(F)(F)F)c1`, for which, in test [1], the insulin secretion stimulation is -3.1%. Besides, the viability decrease in test [2] is 13%. For the same compound, the tube area decrease in test [3] is 12.7%. Also, the GLP1 secretion stimulation in test [4] is 0.6%. In addition, in test [5], the inhibition of viability was -5.9%. Further, the values for the viability decrease (inhibition) in test [6] and in test [7] were 60% (active) and 28.2%, respectively. In test [8], the inhibition was 12.6%.
For the compound `OC[C@H]1O[C@@H](Oc2ccc(O)cc2)[C@H](O)[C@@H](O)[C@@H]1O`, in test [1], the insulin secretion stimulation is -0.6%. Also, the viability decrease in test [2] was -2.2%. Further, the tube area decrease in test [3] is 1%. Also, in test [4], the GLP1 secretion stimulation was -2.9%. The inhibition of viability in test [5] was -1.8%. The viability decrease (inhibition) in test [6] was 2.3% (active); in test [7], -10.8%. Moreover, the inhibition in test [8] was 17.9%.
For `NS(=O)(=O)c1cc2c(cc1Cl)NC(C(Cl)Cl)NS2(=O)=O` (stereo unspecified), the insulin secretion stimulation in test [1] was 1.15%. Moreover, the viability decrease in test [2] was 13.9%. Also, the tube area decrease in test [3] is -20.1%. Also, the GLP1 secretion stimulation in test [4] was 0.9%. The inhibition of viability in test [5] is -37.1%. The viability decrease (inhibition) in test [6] was -6.6%; in test [7] it was 6.3%. Also, the inhibition in test [8] is 17.4%.
Consider `Cc1ccc(C(C)C)cc2c(C)ccc1-2`, for which the insulin secretion stimulation in test [1] was -0.7%. In addition, the viability decrease in test [2] is -28.6%. Besides, the tube area decrease in test [3] was 15.5%. In addition, the GLP1 secretion stimulation in test [4] is -6.3%. The inhibition of viability in test [5] was 5.77%. Further, the viability decrease (inhibition) is -9.4% in test [6] and -6.8% in test [7]. For the same compound, the inhibition in test [8] is -19.1%.
As for `C/C=C(/C(=C/C)c1ccc(O)cc1)c1ccc(O)cc1`, the insulin secretion stimulation in test [1] is -1.9%. Further, in test [2], the viability decrease is 101% (active). The tube area decrease in test [3] was 49.5% (active). For the same compound, in test [4], the GLP1 secretion stimulation was 34.7% (active). The inhibition of viability in test [5] is 101% (active). In addition, the results for the viability decrease (inhibition) in test [6] and in test [7] were 123% (active) and 102% (active), respectively. For the same compound, the inhibition in test [8] was 15.9%.
Take `COC(=O)[C@@H](N)CS`: in test [1], the insulin secretion stimulation was 1.6%. The viability decrease in test [2] was -1.8%. The tube area decrease in test [3] was -0.7%. Moreover, in test [4], the GLP1 secretion stimulation was 4.1%. The inhibition of viability in test [5] was 3.2%. Besides, the viability decrease (inhibition) is 17.6% in test [6] and 23.2% (active) in test [7]. The inhibition in test [8] was 3.23%.
Consider `CC(=O)NCCCCCC(=O)O`, for which the insulin secretion stimulation in test [1] was 1.2%. For the same compound, the viability decrease in test [2] was -17.4%. Moreover, the tube area decrease in test [3] is -4.2%. Also, the GLP1 secretion stimulation in test [4] is -0.1%. For the same compound, the inhibition of viability in test [5] was -1.55%. The results for the viability decrease (inhibition) in test [6] and in test [7] were 24.9% and -11.9%, respectively. Besides, in test [8], the inhibition is -3.52%.
`CC(C)NCC(O)c1ccc2ccccc2c1` (stereo unspecified): the insulin secretion stimulation in test [1] was 9.8%. For the same compound, the viability decrease in test [2] is 6.6%. The tube area decrease in test [3] is -11.2%. Further, in test [4], the GLP1 secretion stimulation is 1.5%. The inhibition of viability in test [5] is 26.4%. Further, the results for the viability decrease (inhibition) in test [6] and in test [7] were 20.9% and 19.4%, respectively. For the same compound, the inhibition in test [8] was 8.21%.
`CN(C)[C@@H]1C(=O)C(C(N)=O)=C(O)[C@@]2(O)C(=O)C3=C(O)c4c(O)ccc(Cl)c4[C@@H](O)[C@H]3C[C@@H]12`: the insulin secretion stimulation in test [1] was 0.9%. For the same compound, the viability decrease in test [2] was -29.7%. Moreover, the tube area decrease in test [3] is 17.3%. Besides, in test [4], the GLP1 secretion stimulation is 10.2%. In test [5], the inhibition of viability was 57% (active). Also, the viability decrease (inhibition) was 107% (active) in test [6] and 94.7% (active) in test [7]. In test [8], the inhibition was 0.718%.
On to `NC(N)=Nc1nc(CSCC/C(N)=N/S(N)(=O)=O)cs1`, for which the insulin secretion stimulation in test [1] is 2.8%. In addition, the viability decrease in test [2] is 6.7%. Further, in test [3], the tube area decrease was 6.4%. For the same compound, the GLP1 secretion stimulation in test [4] is 1.4%. Also, the inhibition of viability in test [5] is -8.7%. Further, the viability decrease (inhibition) in test [6] was 0.7%; in test [7] it was -10.3%. In test [8], the inhibition was 5.97%.
Turning to `NC(=O)NC(=O)Cc1ccccc1`, the insulin secretion stimulation in test [1] is 1.3%. Moreover, in test [2], the viability decrease is -10.2%. In addition, the tube area decrease in test [3] was 2.3%. Also, the GLP1 secretion stimulation in test [4] is -2.2%. Further, the inhibition of viability in test [5] was -3.67%. Also, the viability decrease (inhibition) in test [6] was 38.8%; in test [7], -11.6%. Also, in test [8], the inhibition is 7.97%.
On to `NCCCCCC(=O)O`, for which the insulin secretion stimulation in test [1] was -1.3%. Also, in test [2], the viability decrease is -23%. For the same compound, the tube area decrease in test [3] is 15.9%. Besides, the GLP1 secretion stimulation in test [4] was 1.1%. Besides, in test [5], the inhibition of viability is -10.8%. In addition, the figures for the viability decrease (inhibition) in test [6] and in test [7] were 9.9% and -9.4%, respectively. For the same compound, the inhibition in test [8] is 11.8%.
Consider `CCCc1cc(C(N)=S)ccn1`, for which the insulin secretion stimulation in test [1] was -1.7%. In addition, the viability decrease in test [2] was -13.4%. Besides, the tube area decrease in test [3] is 1%. The GLP1 secretion stimulation in test [4] is -0.6%. Also, the inhibition of viability in test [5] was 6.7%. Besides, the viability decrease (inhibition) in test [6] is 5.3%; in test [7], -3.5%. Moreover, in test [8], the inhibition was 3.48%.
With `Oc1c(Br)cc(Br)c2cccnc12`, the insulin secretion stimulation in test [1] was 2.4%. The viability decrease in test [2] is 113% (active). In test [3], the tube area decrease was 108% (active). Further, the GLP1 secretion stimulation in test [4] was 4.3%. In test [5], the inhibition of viability is 96.7% (active). Also, the viability decrease (inhibition) in test [6] is 153% (active); in test [7] it was 99.7% (active). In test [8], the inhibition was 4.35%.
